From PMC5540273 (PLoS ONE, 2017)

system: PAK7; settings: concentration: 1 μM, replicates: in singlicate; n = 1
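Further: KINOMEscan kinase panel screen.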

| Structure (SMILES) | %Inh [%] |
| --- | --- |
| FC(F)(F)c1ccc(/C=C/c2cncnc2Nc2ccc3[nH]c(Cc4ccccc4)nc3c2)cc1 [GW709199] | 0 |
| COc1ccc(Nc2nccc(NCCNC(=O)c3cc4ccccc4s3)n2)cc1 [GSK1379896] | 0 |
| Cl.Cl.NCC(NCc1ccc(-c2ccnc3[nH]ccc23)s1)c1ccccc1 (centres unmarked) [GSK1321565] | 0 |
| O=C(Nc1cccc(-c2nn3ncccc3c2-c2ccnc(Nc3ccccc3)n2)c1)c1c(F)cccc1F [GSK198271] | 0 |
| Cn1cc(-c2ccc3c(c2)CCN3C(=O)Cc2cccc(F)c2)c2c(N)ncnc21 [GSK2603358] | 0 |
| Nc1ncc(-c2cccnc2)c2scc(-c3ccc4c(c3)CCN4C(=O)Cc3ccccc3)c12 [GSK683281] | 7 |
| COC(=O)Nc1nc2cc(Oc3ccc(NC(=O)Nc4cc(C(F)(F)F)ccc4F)cn3)ccc2[nH]1.Cl.Cl [GW681170] | 0 |
| CCn1c(-c2nonc2N)nc2c(C#CC(C)(C)O)nc(OC[C@H](N)c3ccccc3)cc21 [GSK943949] | 98 |
| COc1ccc(Nc2nccc(N3CCC(NC(=O)Nc4cccc(OC)c4)C3)n2)cc1 (centres unmarked) [GSK1379742] | 0 |
| O=C(Nc1cccc(Oc2ccc3nc(NC(=O)C4CC4)cn3n2)c1)c1ccccc1C(F)(F)F | 0 |
| Fc1ccc(-c2ncn(C3CCNCC3)c2-c2ccnc(Oc3ccc(-c4ccccc4)cc3)n2)cc1 [SB-245391] | 0 |
| CC(=O)Nc1nc2cnc(Nc3cc(NC(=O)c4cccc(C5(C#N)CC5)c4Cl)ccc3C)nc2s1 | 9 |
| Clc1ccc(-c2nn3ncccc3c2-c2ccnc(Nc3ccc4c(c3)OCCO4)n2)cc1 [GW829116] | 0 |
| O=C(Nc1ccccc1F)NC1CCN(c2ccnc(Nc3ccc(F)cc3)n2)CC1 [GSK1379800] | 0 |
| c1ccc(-c2cnc3nccnn23)cc1 [AH20685] | 0 |
| COc1cc2c(cc1OCCN1CCNCC1)ncc1c3ccc(C#N)cc3[nH]c21 | 0 |

| Structure (SMILES) | %Inh [%] |
| --- | --- |
| COc1cccc(C2=C(Nc3ccc(Cl)c(C(=O)O)c3)C(=O)NC2=O)c1 [SB-390769] | 1 |
| O=C(O)C(F)(F)F.O=C(O)C(F)(F)F.O=c1[nH]ccc2nc(N[C@@H]3CCCNC3)nc(Nc3ccc(S(=O)(=O)N4CCOCC4)cc3)c12 [GSK2177277] | 99.9 |
| COc1cccc(NC(=O)NC2CCN(c3ccnc(Nc4cc(OC)c(OC)c(OC)c4)n3)C2)c1 (centres unmarked) [GSK1379763] | 0 |
| O=c1[nH]cc(-c2ccc(N3CCOCC3)cc2)c2sc(-c3cn[nH]c3)cc12 [GSK2276055] | 31 |
| Nc1ncc(-c2ccc3nccc(-c4ccncc4)c3c2)cc1S(=O)(=O)N1CCOCC1 [GSK1627798] | 0 |
| Cl.c1ccc(-c2ccc3c(Nc4ccc5[nH]ncc5c4)ccnc3c2)nc1 [GW440137] | 0 |
| Cc1ccc(C)c(NC(=O)NC2CCN(c3ccnc(Nc4ccc(F)cc4)n3)C2)c1 (centres unmarked) [GSK1379720] | 0 |
| Cl.Cl.NCC(NC(=O)c1cc(-c2ccccc2)c(-c2ccnc3[nH]ccc23)s1)c1ccccc1 (centres unmarked) [GSK1321561] | 44 |
| Cc1occc1-c1ncc(OC[C@@H](N)Cc2c[nH]c3ccccc23)cc1-c1ccc2[nH]nc(C)c2c1.O=C(O)C(F)(F)F [GSK682037] | 36 |
| CN(c1ccc(NC(=O)Nc2cc(C(F)(F)F)ccc2F)cc1)c1ccnc(Nc2ccc(S(N)(=O)=O)cc2)n1 [GW809893] | 0 |
| CC(C)c1nc(-c2cccc(NS(=O)(=O)c3c(F)cccc3F)c2F)c(-c2ccnc(Nc3ccc(N4CCOCC4)nc3)n2)s1 [GSK2008607] | 20 |
| Cc1cccc(Nc2nc(N[C@H]3CCNC3)ncc2C(N)=O)c1.Cl [GSK2197149] | 98 |
| COc1cccc(C(=O)Nc2cccc(Oc3ccc4nc(NC(=O)C5CC5)cn4n3)c2)c1 | 0 |
| Cl.c1ccc(-c2ccc3c(Nc4ccc5[nH]ccc5c4)ccnc3c2)nc1 [GW440138] | 0 |
| CC(=O)N1CCN(c2ccc(Nc3nccc(-c4sc(C(C)C)nc4-c4cccc(NS(=O)(=O)c5cccc(Cl)c5)c4)n3)cn2)CC1 [GSK1660437] | 0 |
| CCn1c(-c2nonc2N)nc2c(C#CC(C)(C)O)ncc(OCCCCN)c21.O=C(O)C(F)(F)F.O=C(O)C(F)(F)F [GSK507274] | 99 |
